Data reported in PubChem BioAssay AID430 (Sanford-Burnham Center for Chemical Genomics, 2006).
Hit rate of the full screen: of about 63,000 compounds, about 1,100 (1.7%) were called active. Rule as the data show it: active = cytotoxicity above about 50%; inactive = the rest. The full list was thinned out, with actives kept by preference. Measured potencies and affinities stand elsewhere.

Assay: cytotoxicity in HPDE-C7 cells, cell-based, fluorescence, HTS (AID 430);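 also: cells exposed to compound for 48 hours before viability readout; 0% = vehicle and 100% = reference cytotoxic drug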
Settings: HPDE-C7 pancreatic duct cells viability, at 10 µM, stronger effect = higher value

Question: For `CSc1nc(=NC(C)=O)ss1`, which cytotoxicity is on record?
Answer: -2% (inactive)

Question: With `COc1ccc(S(=O)(=O)N(CC(N)=O)C2CCCCC2)cc1Cl` as the compound, how does the cytotoxicity read?
Answer: -13.6% (inactive)

Question: Which cytotoxicity does the source give for `COC(=O)C(C)NS(=O)(=O)c1ccc(NC(C)=O)cc1` (stereo not given) here?
Answer: -12.8% (inactive)

Question: With `Cc1ccccc1OCC(O)Cn1c(SC(C)C)nc2c1c(=O)[nH]c(=O)n2C` (stereo not given) as the compound, how does the cytotoxicity read?
Answer: 0.7% (inactive)

Question: For `Cc1ccc(CN2CCN(C(=O)C3CCCO3)CC2)cc1` (stereo not given), which cytotoxicity is on record?
Answer: -27.2% (inactive)

Question: For `CCOc1ccc2nc(-c3ccccc3)[nH]c2c1`, which cytotoxicity is on record?
Answer: 56.7% (active)

Question: For `Cc1nn(CCC(=O)O)c2nc(-c3cccnc3)cc(C(F)(F)F)c12`, which cytotoxicity is on record?
Answer: -17.9% (inactive)

Question: With `COc1ccc(-n2c(Cc3cccn3C)nnc2SCC(=O)NCC2CCCO2)cc1` (stereo not given) as the compound, how does the cytotoxicity read?
Answer: -8.1% (inactive)

Question: Which cytotoxicity does the source give for `O=C1Nc2ccccc2C12OCCCCO2` here?
Answer: -24.6% (inactive)

Question: With `CC(=O)Nc1nc(C)c(-c2csc(Nc3ccc(O)cc3)n2)s1` as the compound, how does the cytotoxicity read?
Answer: 58.6% (active)

Question: With `CCn1c(N)c(C(=O)NCc2ccco2)sc1=S` as the compound, how does the cytotoxicity read?
Answer: -6.5% (inactive)

Question: For `COc1ccc(C2C(C#N)=C(SC)NC3=C2C(=O)CC(C)(C)C3)cc1` (stereo not given), which cytotoxicity is on record?
Answer: -11.2% (inactive)

Question: With `CCCCOc1ccc(C(=O)OC2CC(C)N(C)CC2C)cc1` (stereo not given) as the compound, how does the cytotoxicity read?
Answer: 61.9% (active)

Question: Which cytotoxicity does the source give for `COc1ccc2[nH]c(=O)c(CN(C(=O)c3ccccn3)C3CCCCC3)cc2c1` here?
Answer: -30.2% (inactive)

Question: With `O=C(NCc1ccc2c(c1)OCO2)c1cccc(Cl)c1` as the compound, how does the cytotoxicity read?
Answer: -4.3% (inactive)

Question: For `CCOC(=O)CN1C(=O)COc2ccc(Cl)cc21`, which cytotoxicity is on record?
Answer: -8.8% (inactive)

Question: With `CNCCOCC(O)CSc1ccccc1` (stereo not given) as the compound, how does the cytotoxicity read?
Answer: 1.2% (inactive)

Question: Which cytotoxicity does the source give for `CCNC(=O)CSc1nc2ccccc2c(=O)n1OC` here?
Answer: -1% (inactive)

Question: With `CCc1ccccc1NC(=O)CN1CCC(NC(=O)COC)CC1` as the compound, how does the cytotoxicity read?
Answer: -16% (inactive)

Question: For `CCOC(=O)CSC1=C(C#N)C(c2ccc(C)s2)CC(=O)N1` (stereo not given), which cytotoxicity is on record?
Answer: 54.7% (active)

Question: Which cytotoxicity does the source give for `CC1(C)Cc2cccc(OCC(=O)N3CCN(S(=O)(=O)c4ccccc4)CC3)c2O1` here?
Answer: -2.1% (inactive)

Question: For `CCOC(=O)C1CCN(Cc2ccc(O)c3ncccc23)CC1`, which cytotoxicity is on record?
Answer: 60.3% (active)

Question: Which cytotoxicity does the source give for `COC(=O)Cc1cc(=O)n(-c2ccccc2)[nH]1` here?
Answer: -18.7% (inactive)

Question: For `Cc1cc(C)nc(NS(=O)(=O)c2ccc(NC(=O)CCCN3C(=O)c4ccccc4C3=O)cc2)n1`, which cytotoxicity is on record?
Answer: 1.9% (inactive)

Question: Which cytotoxicity does the source give for `Cc1ccc(S(=O)(=O)c2cc3c(=O)n4ccccc4nc3n(Cc3ccco3)c2=N)cc1` here?
Answer: 21.9% (inactive)

Question: With `OC(CN1CCN(c2cccc(C(F)(F)F)c2)CC1)c1c[nH]c2ccccc12` (stereo not given) as the compound, how does the cytotoxicity read?
Answer: 26.7% (inactive)

Question: Which cytotoxicity does the source give for `Cc1occc1C(=O)NCc1ccc2c(c1)OCO2` here?
Answer: 42.9% (inactive)

Question: With `CCOC(=O)c1ccc(NC(=O)N2CCN(S(C)(=O)=O)CC2)cc1` as the compound, how does the cytotoxicity read?
Answer: -1.4% (inactive)

Question: Which cytotoxicity does the source give for `Cn1c(-c2ccc(F)cc2)cnc1NCc1ccccc1` here?
Answer: -16.5% (inactive)

Question: Which cytotoxicity does the source give for `COc1ccccc1S(=O)(=O)Cc1ccc(C(=O)N2CCN(c3cccc(Cl)c3)CC2)o1` here?
Answer: 60.8% (active)

Question: For `CCCCC(=O)c1c(O)c2ccccc2oc1=O`, which cytotoxicity is on record?
Answer: 9.3% (inactive)

Question: For `COc1cc(C2C3=C(Nc4ncnn42)c2ccccc2CC3)cc(OC)c1OC` (stereo not given), which cytotoxicity is on record?
Answer: 73.5% (active)

Question: With `CN(CCNC(=O)Cn1c(=O)sc2ccccc21)Cc1ccccc1` as the compound, how does the cytotoxicity read?
Answer: 10.4% (inactive)

Question: For `CC(=O)Nc1ccc(S(=O)(=O)NC(CC(=O)N(C)Cc2ccccc2)C(C)C)cc1` (stereo not given), which cytotoxicity is on record?
Answer: -7.1% (inactive)

Question: With `Cc1csc(C(C#N)C(=O)c2ccncc2)n1` (stereo not given) as the compound, how does the cytotoxicity read?
Answer: -11% (inactive)

Question: Which cytotoxicity does the source give for `Cc1ccc(OCC(=O)N2CCN(C3=NS(=O)(=O)c4ccccc43)CC2)cc1` here?
Answer: 0.8% (inactive)

Question: With `Cc1ccc(/C=c2\sc3nc(-c4ccccc4Br)nn3c2=O)o1` as the compound, how does the cytotoxicity read?
Answer: 2.6% (inactive)

Question: Which cytotoxicity does the source give for `CN(C)c1nc(SCCOC(=O)Nc2ccccc2)nc(N(C)C)n1` here?
Answer: 19.3% (inactive)

Question: With `c1ccc(Cc2nnc3sc(Nc4ccccc4)nn23)cc1` as the compound, how does the cytotoxicity read?
Answer: 3% (inactive)

Question: With `Cc1csc(NC(=O)c2c(O)c3cccc4c3n(c2=O)CCC4)n1` as the compound, how does the cytotoxicity read?
Answer: -11.1% (inactive)

Question: With `Cc1nc(SCC(=O)CC(=O)OC(C)C)c(C#N)c(C)c1C` as the compound, how does the cytotoxicity read?
Answer: -1.2% (inactive)

Question: Which cytotoxicity does the source give for `COc1ccc2c(C)nc(Nc3nc(C)cc(C)n3)nc2c1` here?
Answer: -4.7% (inactive)

Question: For `O=C(c1ccccc1F)N1CCN(S(=O)(=O)c2ccc(S(=O)(=O)N3CCCCC3)cc2)CC1`, which cytotoxicity is on record?
Answer: -2.6% (inactive)

Question: Which cytotoxicity does the source give for `COc1ccc(NC(=O)c2cc(-c3ccccc3OC)on2)cc1` here?
Answer: 54.3% (active)

Question: Which cytotoxicity does the source give for `CC(C)CC(=O)Nc1ccccc1N1CCCC1` here?
Answer: -9.5% (inactive)

Question: Which cytotoxicity does the source give for `Cc1cc(N2C(=O)C(=O)/C(=C(/O)c3ccccc3)C2c2cccc(Br)c2)no1` (stereo not given) here?
Answer: 3.2% (inactive)

Question: Which cytotoxicity does the source give for `Oc1ccc2cccnc2c1` here?
Answer: -7.4% (inactive)

Question: With `Cc1ccc2c(c1)N(CCCC(=O)NCC1COc3ccccc3O1)C(=O)CO2` (stereo not given) as the compound, how does the cytotoxicity read?
Answer: -5.2% (inactive)

Question: For `CNc1oc(-c2ccccc2Cl)nc1C#N`, which cytotoxicity is on record?
Answer: -3.8% (inactive)

Question: With `Cc1cc(Cl)ccc1N=Cc1c(O)n(C)c(=O)n(C)c1=O` as the compound, how does the cytotoxicity read?
Answer: -4.4% (inactive)

Question: With `CCOc1cc2[nH]c(=S)n(CC3CCCN3CC)c(=O)c2cc1OCC` (stereo not given) as the compound, how does the cytotoxicity read?
Answer: 4.2% (inactive)

Question: Which cytotoxicity does the source give for `COCCNc1ncnc2c1cnn2Cc1ccc(Cl)cc1` here?
Answer: 31.2% (inactive)

Question: With `CCOC(=O)c1c(C)c(C(=O)Nc2ccc3c(c2)OCCO3)c(C)n1CC` as the compound, how does the cytotoxicity read?
Answer: 17.2% (inactive)

Question: Which cytotoxicity does the source give for `CCSC1=C(C#N)C2(CCCCC2)C(C#N)=C(N)N1` here?
Answer: -4.6% (inactive)

Question: With `O=c1c2c3nc4ccccc4nc3n(/N=C/c3ccco3)c2ncn1CCC1=CCCCC1` as the compound, how does the cytotoxicity read?
Answer: 23% (inactive)

Question: Which cytotoxicity does the source give for `CN(C)Cc1c(O)ccc2occ(C(=O)c3ccccc3)c12` here?
Answer: 6.4% (inactive)

Question: Which cytotoxicity does the source give for `CC(=O)Nc1ccc(-c2cn3ccsc3n2)cc1` here?
Answer: 10.2% (inactive)

Question: For `O=C(Nc1nc2ccccc2n1CCN1CCCC1)c1ccc(Cl)cc1`, which cytotoxicity is on record?
Answer: 59.6% (active)

Question: Which cytotoxicity does the source give for `COCCn1c(C(C)C)nc2oc3ccccc3c(=O)c2c1=O` here?
Answer: -9.4% (inactive)

Question: For `CCCCOc1ccc(S(=O)(=O)Nc2cc(OC)ccc2OC)cc1`, which cytotoxicity is on record?
Answer: 31.3% (inactive)
